Source: PubChem BioAssay AID1053125 (Broad Institute, 2014)
Results with a measured potency or affinity are listed apart. Active and inactive are the calls of the source.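 Rule for the calls: active = viability loss whose fitted half-maximal concentration is at most twice the top valid tested dose; inconclusive = flat curve with 30 to 70% loss, or poor fit; inactive = the rest.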

Assay: viability loss in HepG2 liver cells – cell-based, ATP luminescence, cherry-pick, set 6, cytotoxicity control, dose response (AID 1053125);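 note: negative values mean loss of viability signal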
Settings: ATP luminescence (CellTiter-Glo), 72 h; series mostly up to 26 µM

| SMILES | outcome |
| --- | --- |
| N#CC1=C(N)Oc2cc(O)ccc2C1c1ccc2c(c1)OCO2 (stereo not drawn) | inactive |
| CC12CC(c3ccccc3O1)C(C(=O)OCc1ccccc1)C(=O)N2 (stereo not drawn) | inactive |
| CC(C)OP(=O)(O)NC(=O)c1ccccc1 | inactive |
